This note sets out measurements from ChEMBL document CHEMBL2218924, “A broad activity screen in support of a chemogenomic map for kinase signalling research and drug discovery” (Biochem J, 2013).

SMILES strings stand for the structures.

In assay [1] the target is ALK tyrosine kinase receptor (Homo sapiens) (UniProt Q9UM73). The following applies: at 10 µM.
Assay [2] concerns the target T1, Activin receptor type-1B (Homo sapiens) (UniProt P36896).
T1 sequence (whole entry): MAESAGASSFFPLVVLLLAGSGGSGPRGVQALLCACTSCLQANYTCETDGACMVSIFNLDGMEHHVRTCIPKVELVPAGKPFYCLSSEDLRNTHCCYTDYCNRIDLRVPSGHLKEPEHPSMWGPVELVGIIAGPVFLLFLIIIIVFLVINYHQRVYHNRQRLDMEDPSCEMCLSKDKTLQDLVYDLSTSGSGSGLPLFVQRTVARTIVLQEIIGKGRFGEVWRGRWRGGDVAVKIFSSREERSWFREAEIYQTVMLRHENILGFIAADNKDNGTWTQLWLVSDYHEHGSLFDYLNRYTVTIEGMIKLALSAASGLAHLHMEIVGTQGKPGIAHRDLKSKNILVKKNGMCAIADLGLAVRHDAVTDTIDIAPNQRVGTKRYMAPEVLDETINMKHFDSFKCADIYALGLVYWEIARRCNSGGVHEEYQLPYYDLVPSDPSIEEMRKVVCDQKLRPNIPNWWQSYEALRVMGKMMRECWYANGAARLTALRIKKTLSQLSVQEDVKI
The following applies: at 1 µM.

The target of assay [3] is T1, Activin receptor type-1B (Homo sapiens). The following applies: at 10 µM.
Assay [4] deals with T2, AMP-activated protein kinase (AMPK) alpha-1/beta-1/gamma-1 (Homo sapiens) (UniProt P54619+Q9Y478+Q13131). The following applies: at 1 µM.
Assay [5] concerns the target T2, AMP-activated protein kinase (AMPK) alpha-1/beta-1/gamma-1 (Homo sapiens). The following applies: at 10 µM.
Assay [6] has as its target T3, AMP-activated protein kinase, AMPK (Homo sapiens) (UniProt P54646+O43741+P54619+Q9UGJ0+Q9Y478+Q13131+Q9UGI9). The following applies: at 1 µM.
Assay [7] deals with T3, AMP-activated protein kinase, AMPK (Homo sapiens). The following applies: at 10 µM.
In assay [8] the target is T4, NUAK family SNF1-like kinase 1 (Homo sapiens) (UniProt O60285).
T4 sequence (whole entry): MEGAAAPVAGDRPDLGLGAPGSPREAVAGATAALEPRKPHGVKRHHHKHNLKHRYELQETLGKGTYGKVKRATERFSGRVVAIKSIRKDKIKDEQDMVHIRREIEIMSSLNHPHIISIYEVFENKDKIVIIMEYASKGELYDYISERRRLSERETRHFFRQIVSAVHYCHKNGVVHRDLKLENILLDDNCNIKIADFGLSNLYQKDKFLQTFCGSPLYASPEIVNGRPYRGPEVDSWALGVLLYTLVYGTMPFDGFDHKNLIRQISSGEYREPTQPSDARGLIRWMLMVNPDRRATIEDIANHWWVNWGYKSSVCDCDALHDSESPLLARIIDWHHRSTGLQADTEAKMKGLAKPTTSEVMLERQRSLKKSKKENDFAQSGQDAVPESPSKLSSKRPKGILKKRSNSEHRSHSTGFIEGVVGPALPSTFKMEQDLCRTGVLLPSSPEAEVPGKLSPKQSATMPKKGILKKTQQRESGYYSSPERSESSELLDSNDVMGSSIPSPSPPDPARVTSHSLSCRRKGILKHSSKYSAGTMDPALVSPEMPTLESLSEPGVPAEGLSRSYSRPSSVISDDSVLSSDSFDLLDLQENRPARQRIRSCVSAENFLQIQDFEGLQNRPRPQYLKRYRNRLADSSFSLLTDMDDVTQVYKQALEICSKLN
The following applies: at 1 µM.

For assay [9], the target named is T4, NUAK family SNF1-like kinase 1 (Homo sapiens). The following applies: at 10 µM.
Assay [10] has as its target T5, Mitogen-activated protein kinase kinase kinase 5 (Homo sapiens) (UniProt Q99683).
T5 sequence (whole entry): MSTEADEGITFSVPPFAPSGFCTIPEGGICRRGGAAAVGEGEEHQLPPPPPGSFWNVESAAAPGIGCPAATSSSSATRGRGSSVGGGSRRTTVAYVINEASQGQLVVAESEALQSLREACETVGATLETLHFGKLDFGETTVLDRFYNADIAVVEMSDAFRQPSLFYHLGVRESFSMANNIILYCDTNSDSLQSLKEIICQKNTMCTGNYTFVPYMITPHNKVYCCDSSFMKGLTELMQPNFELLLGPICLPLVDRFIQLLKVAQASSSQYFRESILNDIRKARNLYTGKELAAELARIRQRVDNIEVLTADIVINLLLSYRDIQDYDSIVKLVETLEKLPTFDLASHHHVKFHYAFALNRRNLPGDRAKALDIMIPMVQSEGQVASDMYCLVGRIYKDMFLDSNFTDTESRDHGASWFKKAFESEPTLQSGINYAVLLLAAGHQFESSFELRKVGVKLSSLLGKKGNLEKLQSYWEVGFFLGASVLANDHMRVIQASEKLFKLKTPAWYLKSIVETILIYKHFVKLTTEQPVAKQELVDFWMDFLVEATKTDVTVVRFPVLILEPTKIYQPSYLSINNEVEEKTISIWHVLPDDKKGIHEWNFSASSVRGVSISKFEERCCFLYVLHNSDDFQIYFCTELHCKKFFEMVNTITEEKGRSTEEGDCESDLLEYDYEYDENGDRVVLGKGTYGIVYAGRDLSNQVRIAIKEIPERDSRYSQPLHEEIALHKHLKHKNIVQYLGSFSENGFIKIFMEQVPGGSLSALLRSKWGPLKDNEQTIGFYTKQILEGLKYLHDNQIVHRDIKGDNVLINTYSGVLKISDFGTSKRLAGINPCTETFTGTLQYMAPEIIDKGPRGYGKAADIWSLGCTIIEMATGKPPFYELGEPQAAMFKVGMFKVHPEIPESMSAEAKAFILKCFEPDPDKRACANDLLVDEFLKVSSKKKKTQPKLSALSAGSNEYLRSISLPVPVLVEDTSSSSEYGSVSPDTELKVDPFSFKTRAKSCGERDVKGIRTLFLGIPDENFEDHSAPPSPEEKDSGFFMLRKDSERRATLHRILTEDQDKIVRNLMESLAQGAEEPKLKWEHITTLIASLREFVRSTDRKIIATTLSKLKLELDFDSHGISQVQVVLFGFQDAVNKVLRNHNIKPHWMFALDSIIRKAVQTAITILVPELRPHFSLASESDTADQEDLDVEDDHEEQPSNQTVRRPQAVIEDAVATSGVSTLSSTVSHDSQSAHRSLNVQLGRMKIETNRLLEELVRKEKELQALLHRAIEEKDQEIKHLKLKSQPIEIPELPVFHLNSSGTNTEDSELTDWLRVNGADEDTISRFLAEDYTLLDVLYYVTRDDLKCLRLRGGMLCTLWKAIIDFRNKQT
The following applies: at 1 µM.

Assay [11] concerns the target Platelet-derived growth factor receptor alpha (Homo sapiens) (UniProt P16234). The following applies: at 1 µM.
Assay [12] shares this target. The following applies: at 10 µM.
The target of assay [13] is Platelet-derived growth factor receptor beta (Homo sapiens) (UniProt P09619). The following applies: at 1 µM.
Assay [14] has the same target. The following applies: at 10 µM.
In assay [15] the target is T6, 3-phosphoinositide-dependent protein kinase 1 (Homo sapiens) (UniProt O15530).
T6 sequence (whole entry): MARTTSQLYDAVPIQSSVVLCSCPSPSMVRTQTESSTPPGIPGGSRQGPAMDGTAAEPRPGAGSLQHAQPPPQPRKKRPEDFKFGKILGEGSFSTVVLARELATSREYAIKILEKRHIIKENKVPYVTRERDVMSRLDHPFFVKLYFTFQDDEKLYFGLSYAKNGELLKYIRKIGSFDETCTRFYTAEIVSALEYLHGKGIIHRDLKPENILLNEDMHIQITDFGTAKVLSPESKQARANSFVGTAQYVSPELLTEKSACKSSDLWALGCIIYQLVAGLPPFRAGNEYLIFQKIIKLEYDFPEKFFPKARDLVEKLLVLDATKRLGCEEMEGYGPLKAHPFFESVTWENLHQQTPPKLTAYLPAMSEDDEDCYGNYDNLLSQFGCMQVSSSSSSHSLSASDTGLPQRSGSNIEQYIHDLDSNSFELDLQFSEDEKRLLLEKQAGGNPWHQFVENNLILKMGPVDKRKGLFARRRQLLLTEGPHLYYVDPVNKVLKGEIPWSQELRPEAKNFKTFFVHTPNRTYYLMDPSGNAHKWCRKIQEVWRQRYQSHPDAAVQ
The following applies: at 1 µM.

Assay [16] deals with T6, 3-phosphoinositide-dependent protein kinase 1 (Homo sapiens). The following applies: at 10 µM.
Assay [17] has as its target cAMP-dependent protein kinase catalytic subunit alpha (Homo sapiens) (UniProt P17612). The following applies: at 1 µM.
Assay [18] has the same target. The following applies: at 10 µM.
Assay [19] addresses RAC-gamma serine/threonine-protein kinase (Homo sapiens) (UniProt Q9Y243). The following applies: at 1 µM.
The target is the same in assay [20]. The following applies: at 10 µM.

ALK tyrosine kinase receptor (Homo sapiens), sequence (Q9UM73 19-1620 limits assumed): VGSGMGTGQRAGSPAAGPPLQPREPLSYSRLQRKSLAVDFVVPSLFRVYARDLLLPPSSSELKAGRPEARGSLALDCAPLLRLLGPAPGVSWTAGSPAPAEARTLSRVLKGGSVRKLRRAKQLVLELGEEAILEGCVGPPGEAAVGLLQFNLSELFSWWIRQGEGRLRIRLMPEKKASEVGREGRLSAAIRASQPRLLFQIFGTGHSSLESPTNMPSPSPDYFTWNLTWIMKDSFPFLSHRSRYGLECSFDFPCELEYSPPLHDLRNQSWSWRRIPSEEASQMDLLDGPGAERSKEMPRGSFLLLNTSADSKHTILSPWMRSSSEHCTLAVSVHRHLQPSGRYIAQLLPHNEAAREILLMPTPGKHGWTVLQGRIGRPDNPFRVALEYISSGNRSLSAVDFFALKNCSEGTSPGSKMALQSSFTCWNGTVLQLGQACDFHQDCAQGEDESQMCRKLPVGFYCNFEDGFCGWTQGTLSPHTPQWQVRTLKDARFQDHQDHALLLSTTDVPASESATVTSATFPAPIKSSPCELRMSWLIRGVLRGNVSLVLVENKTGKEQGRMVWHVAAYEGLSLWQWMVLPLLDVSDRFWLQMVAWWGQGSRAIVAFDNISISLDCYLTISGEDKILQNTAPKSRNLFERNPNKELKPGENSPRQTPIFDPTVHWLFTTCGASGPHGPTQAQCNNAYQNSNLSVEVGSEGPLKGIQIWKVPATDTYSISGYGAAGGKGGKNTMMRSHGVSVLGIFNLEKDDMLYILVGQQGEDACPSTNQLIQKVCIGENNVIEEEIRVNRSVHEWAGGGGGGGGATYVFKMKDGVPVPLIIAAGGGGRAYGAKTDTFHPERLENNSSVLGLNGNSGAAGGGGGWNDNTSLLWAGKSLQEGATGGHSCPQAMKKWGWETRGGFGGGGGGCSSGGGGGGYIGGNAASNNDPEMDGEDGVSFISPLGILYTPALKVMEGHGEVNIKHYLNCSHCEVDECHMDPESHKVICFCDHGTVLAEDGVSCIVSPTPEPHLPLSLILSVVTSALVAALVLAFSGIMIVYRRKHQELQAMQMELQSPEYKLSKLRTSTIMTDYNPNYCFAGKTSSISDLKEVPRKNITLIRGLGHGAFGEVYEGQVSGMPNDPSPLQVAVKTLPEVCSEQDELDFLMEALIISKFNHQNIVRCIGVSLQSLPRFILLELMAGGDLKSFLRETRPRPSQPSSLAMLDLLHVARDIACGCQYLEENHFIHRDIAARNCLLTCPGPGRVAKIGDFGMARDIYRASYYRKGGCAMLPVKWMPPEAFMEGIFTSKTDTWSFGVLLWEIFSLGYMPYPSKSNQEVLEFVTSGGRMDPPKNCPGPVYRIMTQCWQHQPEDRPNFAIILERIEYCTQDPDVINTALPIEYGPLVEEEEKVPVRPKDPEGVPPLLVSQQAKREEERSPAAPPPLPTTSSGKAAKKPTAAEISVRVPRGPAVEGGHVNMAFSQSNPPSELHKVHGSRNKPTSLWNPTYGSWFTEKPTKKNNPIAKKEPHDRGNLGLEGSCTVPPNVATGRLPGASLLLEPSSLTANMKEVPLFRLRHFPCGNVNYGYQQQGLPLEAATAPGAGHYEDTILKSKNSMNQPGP
T2 sequence (P54619 whole entry): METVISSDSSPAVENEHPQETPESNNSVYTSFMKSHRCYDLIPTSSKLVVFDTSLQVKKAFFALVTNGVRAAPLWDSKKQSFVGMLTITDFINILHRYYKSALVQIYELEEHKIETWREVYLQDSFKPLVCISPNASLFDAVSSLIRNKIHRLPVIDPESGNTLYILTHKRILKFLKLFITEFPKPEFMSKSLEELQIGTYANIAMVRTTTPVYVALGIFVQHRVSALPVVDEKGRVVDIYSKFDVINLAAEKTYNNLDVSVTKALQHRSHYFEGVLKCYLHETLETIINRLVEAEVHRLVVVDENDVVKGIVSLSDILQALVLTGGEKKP
T2 sequence (Q13131 whole entry partner): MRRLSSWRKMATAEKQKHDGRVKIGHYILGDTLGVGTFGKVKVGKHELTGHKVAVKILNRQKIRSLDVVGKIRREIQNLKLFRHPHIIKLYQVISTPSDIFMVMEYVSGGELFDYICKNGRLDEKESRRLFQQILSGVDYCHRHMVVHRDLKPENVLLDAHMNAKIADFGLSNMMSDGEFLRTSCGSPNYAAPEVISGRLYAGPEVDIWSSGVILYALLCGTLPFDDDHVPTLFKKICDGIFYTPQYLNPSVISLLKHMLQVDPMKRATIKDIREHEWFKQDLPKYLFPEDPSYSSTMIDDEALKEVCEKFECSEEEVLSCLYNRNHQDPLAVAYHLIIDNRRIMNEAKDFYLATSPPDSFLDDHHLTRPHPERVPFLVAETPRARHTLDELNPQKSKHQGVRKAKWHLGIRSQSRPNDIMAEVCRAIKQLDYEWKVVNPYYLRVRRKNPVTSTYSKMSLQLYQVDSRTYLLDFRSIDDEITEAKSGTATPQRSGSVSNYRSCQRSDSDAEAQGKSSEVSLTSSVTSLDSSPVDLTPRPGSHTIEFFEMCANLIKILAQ
T2 sequence (Q9Y478 2-270 partner limits assumed): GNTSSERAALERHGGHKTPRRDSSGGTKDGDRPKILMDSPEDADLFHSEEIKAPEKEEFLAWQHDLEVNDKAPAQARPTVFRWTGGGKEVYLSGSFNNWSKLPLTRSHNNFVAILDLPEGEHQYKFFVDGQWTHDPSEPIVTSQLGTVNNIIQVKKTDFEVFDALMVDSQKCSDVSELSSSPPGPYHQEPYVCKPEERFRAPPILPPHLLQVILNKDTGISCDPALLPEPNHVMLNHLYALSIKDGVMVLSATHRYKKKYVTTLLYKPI
Platelet-derived growth factor receptor alpha (Homo sapiens), sequence (P16234 whole entry): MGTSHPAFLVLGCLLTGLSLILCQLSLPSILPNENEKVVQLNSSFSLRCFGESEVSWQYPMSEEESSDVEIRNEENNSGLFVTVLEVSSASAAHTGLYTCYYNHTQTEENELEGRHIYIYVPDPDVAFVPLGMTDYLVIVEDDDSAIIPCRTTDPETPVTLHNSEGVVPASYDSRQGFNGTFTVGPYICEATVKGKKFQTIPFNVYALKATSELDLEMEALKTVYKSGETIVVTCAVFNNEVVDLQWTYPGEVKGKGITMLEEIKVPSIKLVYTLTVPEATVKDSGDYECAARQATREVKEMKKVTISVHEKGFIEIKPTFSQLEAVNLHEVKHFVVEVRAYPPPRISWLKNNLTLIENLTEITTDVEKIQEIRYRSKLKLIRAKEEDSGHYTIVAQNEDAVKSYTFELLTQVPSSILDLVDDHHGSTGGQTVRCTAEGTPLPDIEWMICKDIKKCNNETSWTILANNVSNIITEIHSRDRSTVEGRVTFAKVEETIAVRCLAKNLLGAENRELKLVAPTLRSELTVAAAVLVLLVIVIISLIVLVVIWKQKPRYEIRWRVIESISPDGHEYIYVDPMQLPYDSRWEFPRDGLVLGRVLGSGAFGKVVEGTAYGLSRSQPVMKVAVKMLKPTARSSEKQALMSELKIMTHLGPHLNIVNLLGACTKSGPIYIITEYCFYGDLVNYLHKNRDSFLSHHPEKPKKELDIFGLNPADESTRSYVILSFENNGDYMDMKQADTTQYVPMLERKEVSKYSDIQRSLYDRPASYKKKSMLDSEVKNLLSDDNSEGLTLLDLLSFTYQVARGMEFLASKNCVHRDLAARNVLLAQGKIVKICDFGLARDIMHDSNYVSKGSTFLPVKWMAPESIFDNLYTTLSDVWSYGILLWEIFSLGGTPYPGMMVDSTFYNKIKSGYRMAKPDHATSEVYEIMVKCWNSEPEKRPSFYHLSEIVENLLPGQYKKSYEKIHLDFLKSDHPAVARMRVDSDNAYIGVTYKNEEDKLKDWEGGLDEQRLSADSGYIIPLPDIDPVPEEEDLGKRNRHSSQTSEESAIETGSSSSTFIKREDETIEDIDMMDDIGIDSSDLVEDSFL
RAC-gamma serine/threonine-protein kinase (Homo sapiens), sequence (Q9Y243 whole entry): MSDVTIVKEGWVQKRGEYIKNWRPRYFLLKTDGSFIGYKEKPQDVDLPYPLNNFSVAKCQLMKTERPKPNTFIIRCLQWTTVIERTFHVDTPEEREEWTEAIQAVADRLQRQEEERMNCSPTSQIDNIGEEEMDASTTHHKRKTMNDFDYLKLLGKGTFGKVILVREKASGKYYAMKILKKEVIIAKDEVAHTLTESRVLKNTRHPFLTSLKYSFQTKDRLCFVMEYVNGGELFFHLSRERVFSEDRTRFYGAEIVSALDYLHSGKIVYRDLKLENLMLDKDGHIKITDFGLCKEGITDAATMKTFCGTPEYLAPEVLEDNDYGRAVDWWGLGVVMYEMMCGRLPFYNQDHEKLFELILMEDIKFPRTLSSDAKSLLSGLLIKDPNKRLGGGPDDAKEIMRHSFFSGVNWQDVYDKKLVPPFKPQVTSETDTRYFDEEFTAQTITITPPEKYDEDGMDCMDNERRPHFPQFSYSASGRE

In the case of `CC(=O)O/N=C1\C(=C2\C(=O)Nc3cc(Br)ccc32)Nc2ccccc21`, the residual activity in assay [1] came to 40%; in assay [2] it was 100%; in [3], 119%; in assay [4] it was 60%; in assay [5] it was 9%; in assay [6], 46%. The residual activity stood at 11% in [7]; 56% in assay [8]; 19% in assay [9]; 92% in assay [10]; 102% in assay [11]; 79% in assay [12]. The residual activity in assay [13] came out at 86%; in assay [14], 52%; in assay [15], 91%; in assay [16] it was 67%; in [17], 86%; in assay [18], 93%. Besides, the residual activity stood at 98% in [19] and 79% in [20].
Take `O=C1NC(=O)/C(=C/c2ccc3c(c2)OC(F)(F)O3)S1`: the residual activity in assay [1] was 77%; in assay [2], 127%; in [3], 102%; in [4] it was 81%; in assay [5], 66%; in [6] it was 96%. The residual activity in [7] is 70%; in [8], 91%; in [9] it was 87%; in [10], 85%; in [11], 127%; in assay [12] it was 113%. Besides, the residual activity in assay [13] stood at 108%; in [14] it was 116%; in assay [15], 108%; in assay [16] it was 106%; in assay [17], 102%; in [18], 74%. In addition, the residual activity in assay [19] was found to be 97%; in assay [20], 83%.
As to `Cc1nc(-c2ccccc2)c(-c2ccncc2)o1`, the residual activity is 99% in [1]; 119% in assay [2]; 88% in [3]; 105% in assay [4]; 108% in assay [5]; 114% in assay [6]. Besides, the residual activity in [7] came out at 114%; in [8], 99%; in assay [9], 88%; in assay [10], 100%; in assay [11], 89%; in assay [12], 83%. The residual activity stood at 99% in assay [13]; 92% in [14]; 114% in assay [15]; 102% in [16]; 94% in [17]; 85% in [18]. The residual activity in assay [19] amounted to 118%; in assay [20], 88%.
